# In PubChem BioAssay (Tox21):
# Inconclusive results are not listed. Entries that show only a call come without a potency. The source made the active and inactive calls. The call rests on the fitted dose curve; in most records, active means well fitted cell-killing curve with a large enough effect in the repeat runs; inconclusive means weak or mixed curves, or effect the other way; inactive means flat fitted curve, though single readings scatter.
# Experiment: qHTS RealTime-Glo MT Cell Viability Assay in HepG2 cells - 0 hour (AID 1224889); further: nearly all actives have a fitted effect of over 50% in size
# Settings: RealTime-Glo luminescence; series mostly up to 76.8 µM
# Text: U.S. Tox21 Program National Center for Advancing Translational Sciences [NCATS] NIH Chemical Genomics Center [NCGC] U.S. Environmental Protection Agency [EPA] National Institutes of Environmental Health Sciences [NIEHS] National Toxicology Program [NTP] U.S. Food and Drug Administration [FDA] Tox21 Assay Overview: Measure of cell viability is critical in the cell-base assay. Analysis of cell viability is necessary for the characterization of cell responses to cytotoxic drugs and environmental stress. A RealTime-Glo MT Cell Viability Assay to monitor cell viability in real time of continues cell culture during 40 hours of compound treatment was used to screen Tox21 10K library compounds in HepG2 cells. The RealTime-Glo MT Cell Viability Assay is a nonlytic, homogeneous, bioluminescent method to measure cell viability in real time using a simple, plate-based method. The assay involves adding NanoLuc luciferase and a cell-permeant prosubstrate to cells in culture. Viable cells reduce the proprietary prosubstrate to generate a substrate for NanoLuc luciferase. This substrate diffuses from cells into the surrounding culture medium, where it is rapidly used by the NanoLuc Enzyme to produce a luminescent signal. The signal correlates with the number of viable cells, making the assay well suited for cytotoxicity studies.
# Tox21 Assay Protocol Summary: The mixture of HepG2 cell suspension and reagents were dispensed at 600cells/6 ul/well in 1536-well tissue culture treated black solid bottom plates using a Multidrop dispenser. After the assay plates were incubated at a 37 C/5% CO2 incubator for 5 hours, 23 nL of compounds dissolved in DMSO, positive and negative controls was transferred to the assay plate by a pintool work station. The plates were incubated at 37 C for 40 hours. The luminescence intensity were measured at 0h, 8h, 16h, 24h, 32h and 40h time points using ViewLux plate reader during compound treatment.
row,SMILES,Potency
1,Cc1cc(C)c(C)c(O)c1,inactive
2,CCc1ccc2c(c1)C(=O)c1ccccc1C2=O,inactive
3,CCCCCCCCCCCCN1CCOCC1,inactive
4,O=C(OCCOCCOCCOC(=O)c1ccccc1)c1ccccc1,inactive
5,CCOc1ccc(NC(C)=O)cc1N,inactive
6,C1=COCCC1,inactive
7,O=S(=O)(O)c1cc(Cl)c(Cl)cc1Cl,inactive
8,O=C(O)c1ccc2cc(O)ccc2c1,inactive
9,CCc1ccc(C(=O)C(C)CN2CCCCC2)cc1 (stereo not given),inactive
10,Cc1ccc2c(Cl)cc(Cl)c(O)c2n1,inactive
11,CC/C=C\CCO,inactive
12,CC(COc1ccccc1)NC(C)C(O)c1ccc(O)cc1 (stereo not given),inactive
13,NC(=O)c1ccccc1,inactive
14,Cc1c(-c2cccnc2)c2ccccc2n1CCCCC(=O)O,inactive
15,C(/C=C/C=C/Nc1ccccc1)=Nc1ccccc1,inactive
16,C=CC(O)CCCCC (stereo not given),inactive
17,CC(O)CN (stereo not given),inactive
18,CC(=O)Nc1cccc(N)c1,inactive
19,S=c1[nH][nH]c(=S)s1,inactive
20,CCc1c(C)[nH]c2c1C(=O)C(CN1CCOCC1)CC2 (stereo not given),inactive

row,SMILES,Potency
1,Cc1cc(N)n(-c2ccccc2)n1,inactive
2,O=C1OC(=O)C2CC=CCC12 (stereo not given),inactive
3,CCOC(C)OCC,inactive
4,O=C(O)CNc1ccccc1,inactive
5,C=C[Si](OCC)(OCC)OCC,inactive
6,OCCCO,inactive
7,O=Cc1ccc([N+](=O)[O-])cc1,inactive
8,CCCCCCCCCC(C)C=O (stereo not given),inactive
9,Clc1cccc(C(c2ccc3nc[nH]c3c2)n2ccnc2)c1 (stereo not given),inactive
10,N#C[C@@H]1CC(F)(F)CN1C(=O)CNC1CC2CCC(C1)N2c1ncccn1 (stereo not given in full),inactive
11,O=C(O)c1ccccc1[N+](=O)[O-],inactive
12,C[C@@H](O)[C@H]1C(=O)N2C(C(=O)O)=C(S[C@@H]3CN[C@H](CNS(N)(=O)=O)C3)[C@H](C)[C@H]12,inactive
13,CC(=O)Nc1ccccc1O,inactive
14,CC(Cc1ccccc1)(NC(=O)CN)c1ccccc1 (stereo not given),inactive
15,CC(O)C(C)O (stereo not given),inactive
16,Clc1nc2ccccc2nc1Cl,inactive
17,O=C1c2ccccc2C(=O)c2c1ccc(O)c2O,inactive
18,CC(C)(C)c1ccc(CCC=O)cc1,inactive
19,CCCCCCCCNC,inactive
20,Cc1c(Cl)cccc1[N+](=O)[O-],inactive
